Measurements reported in PubChem BioAssay (NCI).
About 79,000 compounds went through this panel and 15% of them were active in at least one assay; those are over-represented in the sample as a whole. Values without a mark were called inactive. Activity calls are given as the source filed them. Cut-off read from the data, not from the text of the source: active = growth inhibition above about 70%; inactive = the rest.

Assays:
[1] = NCI Yeast Anticancer Drug Screen. Data for the rad50 strain (AID 155);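 note: 0% = growth of vehicle-only cultures of the same strain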; settings: S. cerevisiae rad50 strain growth inhibition, active compounds read high
Procedure, shortened: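 Inhibition values express reduced yeast growth in compound-treated cultures relative to vehicle-treated controls.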

[2] = NCI Yeast Anticancer Drug Screen. Data for the mec2-1 strain (AID 157); settings: S. cerevisiae mec2-1 strain, active compounds read high
Procedure, shortened: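 Test agents were screened against the mec2-1 yeast strain, with defined DNA repair or cell cycle alteration. Growth was scored as inhibition against vehicle-only controls.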

[3] = NCI Yeast Anticancer Drug Screen. Data for the sgs1 mgt1 strain (AID 161);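 note: 0% = growth of cultures given vehicle only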; settings: S. cerevisiae sgs1 mgt1 strain, active compounds read high
Procedure, shortened: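 Inhibition of yeast growth, normalised to vehicle-treated controls, is reported for a strain bearing genetic alterations in DNA damage repair.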

[4] = NCI Yeast Anticancer Drug Screen. Data for the cln2 rad14 strain (AID 165);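 note: 0% = growth equal to vehicle treated cultures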; settings: S. cerevisiae cln2 rad14 strain, active compounds read high
Procedure, shortened: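 Growth of compound-exposed yeast (cln2 rad14 genotype) measured and expressed as inhibition relative to vehicle.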

[5] = NCI Yeast Anticancer Drug Screen. Data for the bub3 strain (AID 167); settings: S. cerevisiae bub3 mutant strain, active compounds read high
Procedure, shortened: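 Steps: expose the mutant yeast strain to compound; grow alongside vehicle-treated cultures; measure growth; express inhibition against the vehicle cultures.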

[6] = NCI Yeast Anticancer Drug Screen. Data for the mlh1 rad18 strain (AID 175); settings: S. cerevisiae mlh1 rad18 strain growth inhibition, active compounds read high
Procedure, shortened: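 In this whole-cell yeast screen, a strain with altered DNA damage repair is challenged with compound, and its growth is measured against matched vehicle-treated controls.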

[7] = at 5.0 µM (retest, dose inferred, filed as 0.5)
[8] = at 50.0 µM (retest, dose inferred, filed as 5.0)

Row | Compound | growth inhibition [1, 7] | growth inhibition [1, 8] | growth inhibition ([1]; at 50.0 µM) | growth inhibition [2, 7] | growth inhibition [2, 8] | growth inhibition ([2]; at 50.0 µM) | growth inhibition [3, 7] | growth inhibition [3, 8] | growth inhibition ([3]; at 50.0 µM) | growth inhibition [4, 7] [%] | growth inhibition [4, 8] | growth inhibition ([4]; at 50.0 µM) | growth inhibition [5, 7] [%] | growth inhibition [5, 8] | growth inhibition ([5]; at 50.0 µM) | growth inhibition [6, 7] [%] | growth inhibition [6, 8] | growth inhibition ([6]; at 50.0 µM)
1 | O=[N+]([O-])c1ccc(CSSCc2ccc([N+](=O)[O-])cc2)cc1 | 5% | 18% | 18.5% | 9% | 39% | 16.7% | 21% | 49% | 41.5% | -3 | 36% | -18.2% | 26 | 66% | 72.5% (active) | 10 | 49% | 28%
2 | CCC(=O)/C(=C\c1ccccc1)C(=O)C(C)CN(C)C (stereo not drawn) | 9% | 23% | 7% | 13% | 16% | 17.6% | 12% | 16% | 26.6% | 20 | 25% | 25.8% | 10 | 15% | 33.8% |  |  | 
3 | C[CH2][Sn]([CH2]C)([O]C(=O)c1ccccc1OC)[O][Sn]([CH2]C)([CH2]C)[O]C(=O)c1ccccc1OC | 36% | 78% (active) | 51.6% | 35% | 87% (active) | 41% | 33% | 83% (active) | 42.2% | 20 | 62% | 20.8% | 35 | 94% (active) | 32.1% | 38 | 84% (active) | 72.8% (active)
4 | Cc1cccc2c(Nc3ccc(NS(C)(=O)=O)cc3)c3ccccc3nc12 | 55% | 94% (active) | 96.5% (active) | -1% | 41% | 47.3% | 1% | 17% | 28.6% | -7 | 19% | -12.7% | -2 | 2% | 24.6% |  |  | 
5 | CC1(C)NC(=O)C(C)(C)NC1=O | 4% | -2% | -12.9% | 1% | 2% | 5.8% | 0% | -1% | -7.4% | 2 | 3% | -19.9% | 4 | -2% | 48% | 3 | 3% | -14.8%
6 | CCN(CC)CCC(=O)/C=C/c1ccc(C)cc1 | 4% | 97% (active) | 57.4% | 9% | 99% (active) | 10.9% | 4% | 99% (active) | 18.6% | 3 | 97% (active) | 50% | 7 | 99% (active) | 15.1% | 6 | 99% (active) | 24.1%
7 | C/C(=N\NC(=S)Nc1ccc(Cl)cc1)c1nc2ncccc2[nH]1 | 3% | 98% (active) | 89.8% (active) | -6% | 98% (active) | 90.2% (active) | 0% | 96% (active) | 85.2% (active) | -38 | 99% (active) | 87.9% (active) | -28 | 95% (active) | 90.1% (active) |  |  | 
8 | COC(=O)C1c2cc(C)ccc2-c2ccc(C)cc21 | 31% | 2% | 13.6% | 3% | -17% | 13.3% | 0% | 23% | 2.95% | -14 | 8% | 30.2% | -10 | 18% | 6.75% | 4 | 26% | 49.5%
9 | CC(C)C1=CC2=CC(=O)C3C(C)(C)CCCC3(C)C2=C(O)C1=O (stereo not drawn) | 90% (active) | 88% (active) | 87.8% (active) | 99% (active) | 94% (active) | 89.8% (active) | 98% (active) | 94% (active) | 90% (active) | 24 | 86% (active) | 85.5% (active) | 49 | 93% (active) | 87.4% (active) |  |  | 
10 | Cc1ccc(S(=O)(=O)Nc2ccccc2SSc2ccccc2NS(=O)(=O)c2ccc(C)cc2)cc1 | 46% | 69% | 57.5% | 38% | 81% (active) | 63.8% | 59% | 76% (active) | 60.6% | 44 | 82% (active) | 68.9% | 53 | 74% (active) | 60.4% | 63 | 77% (active) | 60.5%
